# Screens deposited in PubChem BioAssay by National Center for Advancing Translational Sciences (NCATS).
# A selection: hits, their analogues and other compounds. The true share with any hit is near 2.4%.
# Pol kappa inh-1 = blocks human DNA polymerase kappa activity; Q9UBT6; purified Pol kappa, fluorescent DNA synthesis assay, 10 min; Potency, µM (highest dose often 107 µM), for inactives: at the top dose activity, negative = inhibition, hits mostly inhibitors; 400,000 tested, 0.53% active; AID 588579; also: potency is read from the fitted curve at half-maximal effect; % is scaled to controls: 0 for no effect and ±100 for the full control effect
#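 10 nM Pol kappa was preincubated with compounds for 15 min at room temperature. Reaction started with 50 nM (final) substrate. Fluorescence read kinetically at 0 and 10 min.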
# FEN1 inhibitor = blocks human flap endonuclease 1 | Recombinant FEN1 flap cleavage, fluorescence, 15 min | Potency, µM (series often up to 114 µM), inactives show at the highest dose activity change, negative = inhibition, most hits filed as inhibitors | 390,000 tested, 0.35% active; also: potency is read from the fitted curve at half-maximal effect; % is scaled to controls: 0 for no effect and ±100 for the full control effect; nearly all actives have a fitted effect of over 65% in size
#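 Enzyme 10 nM, 15 min RT preincubation with compound; start with substrate 50 nM final; reads at 0 and 15 min; qHTS titration, four-parameter Hill fit.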
# Pol beta inh-1 = blocks human DNA polymerase beta activity; P06746; Pol beta primer extension/strand displacement, fluorescence kinetic; Potency, µM (titrated, usually from 114 µM), without a hit: at the highest dose activity change, negative = inhibition, hits mostly inhibitors; 340,000 tested, 1.3% active; AID 485314; also: potency is read from the fitted curve at half-maximal effect; % is scaled to controls: 0 for no effect and ±100 for the full control effect
#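 10 nM enzyme + cpd, 15 min RT; start with substrate 50 nM final; read 0 min and after 10 min RT. Corrected, normalized data; 4-parameter Hill curve fit.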
# Pol iota inh = inhibitors of human DNA polymerase iota | Pol iota fluorescent replication assay, 10 min | AID 588590 | Potency, µM (titrated, usually from 115 µM), for inactives: at the top dose activity, negative = inhibition, most hits filed as inhibitors | 390,000 tested, 1% active; also: potency is read from the fitted curve at half-maximal effect
# Target sequence (Q9UNA4 whole entry, looked up): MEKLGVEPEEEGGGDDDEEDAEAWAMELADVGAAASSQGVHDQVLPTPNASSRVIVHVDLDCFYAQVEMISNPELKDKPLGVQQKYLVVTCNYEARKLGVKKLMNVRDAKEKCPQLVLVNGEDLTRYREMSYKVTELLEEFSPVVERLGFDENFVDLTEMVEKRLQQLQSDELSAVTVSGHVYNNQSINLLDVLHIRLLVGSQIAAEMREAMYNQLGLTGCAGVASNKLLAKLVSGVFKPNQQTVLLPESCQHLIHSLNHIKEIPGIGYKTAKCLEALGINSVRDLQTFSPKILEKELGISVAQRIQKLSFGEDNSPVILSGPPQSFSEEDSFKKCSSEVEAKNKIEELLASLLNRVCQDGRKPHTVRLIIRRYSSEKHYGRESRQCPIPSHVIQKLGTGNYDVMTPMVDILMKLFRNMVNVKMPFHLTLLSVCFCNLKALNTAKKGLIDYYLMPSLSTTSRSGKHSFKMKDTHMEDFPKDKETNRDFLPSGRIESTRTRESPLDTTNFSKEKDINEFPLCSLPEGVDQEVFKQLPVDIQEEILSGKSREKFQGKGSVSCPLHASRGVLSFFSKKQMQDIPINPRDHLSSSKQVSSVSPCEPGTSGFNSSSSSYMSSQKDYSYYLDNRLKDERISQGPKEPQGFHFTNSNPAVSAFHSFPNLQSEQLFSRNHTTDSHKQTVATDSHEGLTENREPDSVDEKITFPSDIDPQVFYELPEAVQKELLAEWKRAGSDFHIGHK
#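 Pol iota at 10 nM preincubated 15 min with compounds at room temperature; reaction started with fluorescent substrate, 50 nM final. Fluorescence read kinetically at 0 and 10 min; buffer-only wells as negative control.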
# Pol eta inh-1 = inhibitors of human DNA polymerase eta; Q9Y253; recombinant Pol eta, fluorescent DNA replication assay; Potency, µM (top dose mostly 114 µM), for inactives: at the highest dose activity change, negative = inhibition, most hits filed as inhibitors; 390,000 tested, 1.2% active; AID 588591; also: potency is read from the fitted curve at half-maximal effect; % is scaled to controls: 0 for no effect and ±100 for the full control effect
#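 Pol eta (10 nM) was preincubated with compounds for 15 min at room temperature, after which fluorescent replication substrate (50 nM final) was added to start the reaction. Fluorescence was read kinetically at 0 and 10 min.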
# WRN helicase inh = WRN helicase (human) inhibition; 360,000 tested, 0.46% active; Potency, µM (highest dose often 114 µM), inactives show top-dose activity change, negative = inhibition, hits mostly inhibitors; WRN helicase unwinding, fluorescent forked duplex, kinetic; also: potency is read from the fitted curve at half-maximal effect; % is scaled to controls: 0 for no effect and ±100 for the full control effect; nearly all actives have a fitted effect of over 55% in size
#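 WRN at 20 nM final preincubated with compound 15 min at room temperature; reaction started with 100 nM fluorophore/quencher forked duplex oligonucleotide and 2 mM ATP final. Unwinding followed kinetically by red fluorescence (ex 525, em 598 nm).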
# Pol beta inh-2 = Inhibitors of human DNA polymerase beta, hit validation; shares compounds with Pol beta inh-1; Pol beta primer extension/strand displacement, fluorescence kinetic; Potency, µM, usual class: inhibitors; 250 tested, 87% active; calls by dose curve; also: potency is read from the fitted curve at half-maximal effect
# Klenow inh = Klenow polymerase inhibition, pol beta selectivity check. shares compounds with Pol beta inh-1. Klenow exo- polymerase counter-screen, fluorescent DNA substrate. activity change, negative = inhibition, % at 57.1 µM. 250 tested, under 10 active. AID 540300
# HIV RT inh = counter-screen for DNA polymerase beta inhibitors: HIV-1 RT inhibition. AID 540301. shares compounds with Pol beta inh-1. activity % (negative = inhibition, positive = activation), % at 57.1 µM. 250 tested, under 10 active. HIV-1 RT polymerase activity, counter-screen
# POLB valid = DNA polymerase beta inhibition, radiolabeled validation | shares compounds with Pol beta inh-1 | radiolabeled primer extension gel assay, phosphorimager | inhibition, % at 10 µM | 110 tested, 91% active | AID 540325;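 active = inhibition at 10 µM of 30% or more; inconclusive = no clear call, values can overlap the other calls; inactive = inhibition at 10 µM under 30%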
# PGK validate = validation of Trypanosoma brucei phosphoglycerate kinase inhibitors. shares compounds with Pol kappa inh-1. TbPGK coupled GAPDH assay, Kinase-Glo luminescence. Potency, µM (top dose mostly 57.5 µM), inactives show top-dose activity change, negative = inhibition, usual class: inhibitors. 500 tested, 79% active; also: potency is read from the fitted curve at half-maximal effect; % is scaled to controls: 0 for no effect and ±100 for the full control effect; nearly all actives have a fitted effect of over 65% in size
# POLI cherry-pick = Human Pol iota inhibitor confirmatory assay; shares compounds with Pol kappa inh-1; Pol iota primer extension, TAMRA/BHQ fluorescence; Potency, µM, most hits filed as inhibitors; 1,500 tested, 77% active; also: potency is read from the fitted curve at half-maximal effect
# Pol kappa inh-2 = Pol kappa (human) inhibition, cherry-pick confirmation; shares compounds with Pol eta inh-1; purified Pol-kappa, fluorescent strand-displacement substrate; Potency, µM, usual class: inhibitors; 920 tested, 76% active; AID 720501; also: potency is read from the fitted curve at half-maximal effect
# Pol eta inh-2 = confirmation of human DNA polymerase eta inhibitors; 2,600 tested, 64% active; Potency, µM, actives largely listed as inhibitors; AID 720502; shares compounds with Pol eta inh-1; Pol eta primer extension, TAMRA/BHQ fluorescence, 10 min; also: potency is read from the fitted curve at half-maximal effect
# The depositor's hits bear a star; ? = inconclusive; · = no result given; [ ] = remark or other dose. Unless noted, calls follow the shape of the dose curve; as a rule, active = well fitted curve in the direction sought with a large enough effect; inconclusive = small, poorly fitted or top-dose-only effect, or another doubt; inactive = no such curve, though single readings can be large; an effect the other way counts as inactive or inconclusive.
SMILES,Pol kappa inh-1,FEN1 inhibitor,Pol beta inh-1,Pol iota inh,Pol eta inh-1,WRN helicase inh,Pol beta inh-2,Klenow inh,HIV RT inh,POLI cherry-pick,Pol eta inh-2,others
CCCN(C(=O)c1cc2c(s1)CCC2)c1c(N)n(Cc2ccccc2)c(=O)[nH]c1=O,?,-1.9%,10µM*,?,25.1µM*,-34.3%,22.4*,-13.2,-8.7,?,75.7*,POLB valid=90.6*
Cc1ccc(O/C=C2/Nn3c(nnc3-c3cc(-c4ccccc4)n[nH]3)S2)cc1,-20.1%,0.0%,·,5.7%,·,·,·,·,·,·,·,
Cc1ccc(S(=O)(=O)N/N=C\c2ccc([N+](=O)[O-])o2)cc1,-14.6%,?,-3.1%,?,10.8%,-4.0%,·,·,·,·,·,
COc1ccc(Cl)cc1NC(=O)CC(C)=O,-10.2%,0.3%,22.4%,-0.7%,-16.3%,-3.0%,·,·,·,·,·,
Cc1noc(C)c1-c1nc(Nc2ccc(F)cc2)c2ccccc2n1,-37.2%[60.1 µM],·,·,·,·,·,·,·,·,·,·,
CCc1ccc(-n2cccc2/C=C2/C(=N)N3C(=NC2=O)SN=C3S(C)(=O)=O)cc1,79.4µM*,?,6.31µM*,?,20µM*,-11.9%[11.6 µM],31.6*,-30.1,?,?,47.8*,POLB valid=73.0*;Pol kappa inh-2=67*
Cc1cc(C)n2c(SC/C(O)=C(\C#N)c3nc4ccccc4[nH]3)nnc2n1,44.7µM*,?,17.8µM*,11.2µM*,3.16µM*,?,35.5*,5.1,-3.7,·,75.7*,POLB valid=100.0*
C=CCn1c(SCC(=O)Nc2ccc(-c3nc4ccc(C)cc4s3)cc2)nnc1-c1ccccc1,-33.1%,-20.7%,6.31µM*,56.2µM*,?,?,20*,-0.6,53.3,67*,?,POLB valid=59.7*
CC(NC(=O)Cc1cc(F)cc(F)c1)C(=O)NC(C(=O)OC(C)(C)C)c1ccccc1 (stereo unspecified),9.8%[60.1 µM],·,·,·,·,·,·,·,·,·,·,
COc1ccc(CC(=O)Nc2cccc(-c3ccc4nnc(C)n4n3)c2)cc1,-13.1%,4.6%,51.0%,15.3%,-2.3%,0.5%,·,·,·,·,·,
O=C(COc1ccccc1Cl)Nc1ccc(OCc2cc(=O)n3ccsc3n2)cc1,-7.9%,-6.9%,31.3%,31.4%,-9.0%,·,·,·,·,·,·,
O=C(Cc1ccc(S(=O)(=O)N2CCOCC2)s1)Nc1nc2c(s1)CCCC2,17.8µM*,?,7.08µM*,?,3.98µM*,35.5µM*,28.2*,-36.5,27.6,33.6*,30.1*,POLB valid=99.1*;Pol kappa inh-2=21.2*
Cc1cnnc2ccccc12,-17.2%,-11.0%,·,-11.2%,·,·,·,·,·,·,·,
CCCSc1nnc(NC(=O)c2sc3nc(-c4cccs4)ccc3c2N)s1,-16.8%,?,17.8µM*,?,79.4µM*,?,12.6*,-6.5,4.4,?,60.1*,Pol kappa inh-2=18.9*
CCN(CC)CC(=O)Nc1cccc2c1C(=O)c1ccccc1C2=O,3.3%[60.1 µM],-6.2%,4.7%,?,1.1%,3.9%,·,·,·,·,·,
CCCc1cc(=O)oc2cc(C)c(CN3CCCC3)c(O)c12,20µM*,50.1µM*,6.31µM*,5.01µM*,22.4µM*,39.8µM*,25.1*,-25.0,23.2,·,67.5*,POLB valid=4.8
C[N+]12CCCC[C@@H]1CCC(=C(c1cccs1)c1cccs1)C2 (stereo partly specified),1.7%[19.4 µM],·,·,·,·,·,·,·,·,·,·,
O=C(Cn1cnc2scc(-c3cccc([N+](=O)[O-])c3)c2c1=O)NCc1ccco1,79.4µM*,-31.3%,10µM*,20µM*,20µM*,?,15.8*,-12.4,?,47.4*,60.1*,Pol kappa inh-2=47.4*
COc1ccc(-c2nnc(Nc3ccc(S(=O)(=O)Nc4nccs4)cc3)c3ccccc23)cc1,50.1µM*,?,1.78µM*,20µM*,31.6µM*,50.1µM*,7.94*,-20.5,26.3,?,42.6*,Pol kappa inh-2=33.6*
COc1ccc(S(=O)(=O)NCCCC(=O)Nc2ccc(Sc3ccc(N)cc3)cc2)cc1,4.5%[60.1 µM],·,·,·,·,·,·,·,·,·,·,
COc1ccc(Nc2cc(C)c3cc(NC(=O)COc4cccc(C)c4)ccc3n2)cc1,-1.3%,5.5%,0.7%,33.7%,-29.7%,·,·,·,·,·,·,
O=C(CSc1ccsc1[N+](=O)[O-])N1CCN(c2ccc(Cl)cc2)CC1,?,10.6%,14.1µM*,28.2µM*,28.2µM*,-9.4%[11.6 µM],39.8*,-26.9,62.2,·,?,
Cc1ccc2oc(-c3ccc(C)c(NC(=O)COc4ccccc4C)c3)nc2c1,7.2%,20.5%,·,-8.9%,·,·,·,·,·,·,·,
Cc1ccc(C)c(N2C(=O)N(Cc3cc(=O)n4ccccc4n3)c3ccccc3S2(=O)=O)c1,-9.8%[60.1 µM],-13.9%,27.1%,-9.8%,-8.6%,·,·,·,·,·,·,
O=C(CSc1ccccn1)Nc1ccc2c(c1)C(=O)c1ccccc1C2=O,-23.9%,?,8.91µM*,2.8%,?,39.8µM*,11.2*,-25.6,23.7,53.2*,60.1*,Pol kappa inh-2=59.7*
COC(=O)c1ccccc1NC(=O)c1ccc2nccnc2c1,?,-15.9%,3.16µM*,?,31.6µM*,-28.0%,35.5*,-27.1,39.0,·,?,
COc1ccc(CN(C)CC(=O)Nc2c(C)cccc2C)c(OC)c1,-8.6%,1.0%,1.4%,118.4%,0.9%,2.0%,·,·,·,·,·,
CCN(CC)c1ccc(NC(=O)CCS(=O)(=O)c2ccc(Br)cc2)c(C)c1,?,-0.4%,7.08µM*,39.8µM*,14.1µM*,?,10*,-23.9,?,47.4*,16.9*,PGK validate=10.3µM*;Pol kappa inh-2=7.52*
Cc1nc(C)c(C(=O)Nc2ncc([N+](=O)[O-])s2)o1,?,-35.0%,15.8µM*,17.8µM*,8.91µM*,?,35.5*,-5.5,-15.0,·,?,POLB valid=100.0*;Pol kappa inh-2=29.9*
